Drawing on PubChem BioAssay AID488920 (Sanford-Burnham Center for Chemical Genomics, 2010), this text covers IC50 for 16 compounds.

Values without a mark were called inactive. The source made the active and inactive calls. Rule as the data show it: active = IC50 below about 3 µM; inactive = the rest.

A short description of this assay: luminescent readout interference, potency – biochemical, luminescence, artefact control for SENP inhibitor project, dose response (AID 488920). As to conditions: luminescence interference counterscreen, spectral interferers. (In general: The purpose of a counterscreen is to sort out artefacts and off-target activity.)
The IC50 is the concentration needed to halve the response being measured. In the case of `COc1ccc(C(=O)c2nccc3cc(OC)c(OC)cc23)cc1OC`, the IC50 was over 5 µM.

As to `Oc1[nH]c2ccccc2c1N=Nc1ccc(F)cc1`, the IC50 was 0.888 µM (active).

Take `O=c1oc2c(O)cccc2cc1-c1nc2ccccc2[nH]1`: the IC50 was 0.606 µM (active).

Regarding `CCC(C)n1c(NC(=O)c2ccccc2)c(C#N)c2nc3ccccc3nc21` (stereo unspecified), the IC50 was over 5 µM.

With `C/C(=N\OC(=O)c1ccc(Br)cc1)c1ccccn1`, the IC50 was 0.548 µM (active).

Consider `O=C1c2ccccc2-c2nnc(-c3ccc(F)cc3)cc21`, for which the IC50 is 1.18 µM (active).

For the compound `Cc1ccc(NC2=C/C(=N/S(=O)(=O)c3cccs3)c3ccccc3C2=O)cc1`, the IC50 is over 5 µM.

Regarding `Cc1ccc(S(=O)(=O)/N=C2\C=C(Nc3cccc(C(=O)O)c3)C(=O)c3ccccc32)c(C)c1`, the IC50 was over 5 µM.

`COc1cc([N+](=O)[O-])ccc1N/C=C/C(=O)c1cccs1`: the IC50 is 0.458 µM (active).

Take `O=c1[nH]c(Nc2ccccc2)cc2ccccc12`: the IC50 was over 5 µM.

Consider `CCCCn1c(NC(=O)c2ccccc2Cl)c(C#N)c2nc3ccccc3nc21`, for which the IC50 is over 5 µM.

With `Cc1ccnc(Nc2nc(-c3ccccc3)cs2)c1`, the IC50 was 0.824 µM (active).

On to `O=C(O)c1ccc(NC2=C/C(=N/S(=O)(=O)c3ccccc3)c3ccccc3C2=O)cc1`, for which the IC50 was over 5 µM.

`CCOc1ccc(/C=C2\CCc3ccccc3C2=O)cc1`: the IC50 is 0.782 µM (active).

In the case of `COc1cc(C(=O)c2nccc3cc(OC)c(OC)cc23)c([N+](=O)[O-])cc1OC`, the IC50 was over 5 µM.

In the case of `Cc1nc(Nc2ccc(C(=O)O)cc2)sc1-c1ccccc1`, the concentration for half-maximal inhibition (IC50) was 0.325 µM (active).
